# Assay outcomes (PubChem)
# Rows were chosen to be rich in hits. Some 3.1% of all compounds tested hit in one or more screens of this group.
# MEKK2 mut-MEK5: signal of MEK5 binding to mutant human MEKK2 PB1 domain | bead flow cytometry, Alexa488-MEK5 binding to MEKK2 mutant | percent response, % at 10 µM | 0.35% of 290,000 active | AID 1530; in the data active means percent response above about 24%, passing the limit was not always enough
# UBC13 polyUb: human UBC13 polyubiquitination inhibition | P61088 | UBC13 polyubiquitin chain formation, TR-FRET | inhibition, % at 20 µM | 0.47% of 330,000 active | AID 485273; in the data active means inhibition above about 45%, passing the limit was not always enough; inconclusive means no clear call, values can overlap the other calls
# ATG4B inhibitor: ATG4B (human) cysteine protease inhibition; ATG4B cleavage of LC3-PLA2, NBD-HPC fluorescence, 1 h; AID 504462; inhibition, % at 8.33 µM; 0.51% of 340,000 active; in the data active means inhibition above about 40%
# PREPL inhibitor: inhibitors of human prolyl oligopeptidase-like enzyme PREPL; Q4J6C6; recombinant PREPL, fluorescence polarization activity-based probe; inhibition, % at 5.96 µM; 0.68% of 320,000 active; AID 2751; in the data active means inhibition above about 43%;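 further: 0% = enzyme with DMSO and 100% = wells lacking enzyme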
# MEKK3 PB1 HTS: modulators (inhibitors or enhancers) of MEK5 binding to human MEKK3 PB1 domain | Q99759 | bead-based flow cytometry, Alexa488-MEK5 binding to MEKK3; actives lie on both sides; 0 = blocked by unlabeled MEK5, 100 = vehicle | binding response (% of control), % at 10 µM | 1.4% of 290,000 active;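 active means binding response more than 3 SD above or below the average of its plate-row segment, actives on both sides; inconclusive means wells at one plate position flagged as instrument error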;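 further: Alexa488 bead fluorescence after subtracting the streptavidin-only scavenger bead signal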
# Target sequence (Q99759 whole entry, looked up, the tested form may be a part): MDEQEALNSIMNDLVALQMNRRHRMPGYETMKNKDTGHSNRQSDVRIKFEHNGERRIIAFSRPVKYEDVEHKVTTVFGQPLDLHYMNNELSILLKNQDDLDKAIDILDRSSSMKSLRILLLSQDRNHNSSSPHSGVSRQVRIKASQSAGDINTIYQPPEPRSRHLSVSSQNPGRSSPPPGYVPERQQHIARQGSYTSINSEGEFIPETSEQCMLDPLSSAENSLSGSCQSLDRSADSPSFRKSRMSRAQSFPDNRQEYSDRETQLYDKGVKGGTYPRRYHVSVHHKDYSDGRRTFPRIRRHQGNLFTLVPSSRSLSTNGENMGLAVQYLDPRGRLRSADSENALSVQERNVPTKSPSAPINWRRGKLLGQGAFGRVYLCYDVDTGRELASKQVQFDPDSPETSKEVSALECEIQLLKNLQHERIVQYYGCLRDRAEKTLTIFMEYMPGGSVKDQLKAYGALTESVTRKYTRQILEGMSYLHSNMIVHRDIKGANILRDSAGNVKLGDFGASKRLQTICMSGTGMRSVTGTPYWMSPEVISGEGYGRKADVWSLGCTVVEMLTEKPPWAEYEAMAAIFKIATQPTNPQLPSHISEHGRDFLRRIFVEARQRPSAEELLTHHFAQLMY
# MEKK2 WT-MEK5: raises or lowers MEK5 binding to wildtype human MEKK2 PB1 domain; Q9Y2U5; bead flow cytometry, Alexa488-MEK5 binding to MEKK2 WT; actives lie on both sides; binding response (% of control), % at 10 µM; 1.1% of 290,000 active; AID 1531; in the data active means binding response below about 67% or above about 130%; inconclusive means no clear call, values can overlap the other calls; inactive means in between
# MEKK2wt confirm: raises or lowers MEK5 binding to wildtype human MEKK2, retest. shares compounds with MEKK3 PB1 HTS. bead flow cytometry, Alexa488-MEK5 binding to MEKK2 WT; actives lie on both sides. binding response (% of control), % at 10 µM. 2.4% of 5,900 active; in the data active means binding response below about 16% or above about 210%; inactive means in between
# MEKK2mut-MEK5: signal of MEK5 binding to mutant human MEKK2, retest | shares compounds with MEKK3 PB1 HTS | bead flow cytometry, Alexa488-MEK5 binding to MEKK2 mutant | percent response, % at 10 µM | 2% of 5,900 active; in the data active means percent response mostly above about 71%, no sharp cut-off; inactive means mostly below about 38%;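 further: higher means compound restores mutant binding toward wildtype level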
# MEKK3-MEK5 inh: MEKK3-MEK5 PB1 inhibition, single concentration confirmation | shares compounds with MEKK3 PB1 HTS | bead flow cytometry, Alexa488-MEK5 binding to MEKK3; stronger effect = lower value | binding response (% of control), % at 10 µM | 1.8% of 5,900 active | AID 1894;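 active means binding response below 72% of control, or above a set upper limit, though filed actives all read lower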;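 further: 100% = DMSO only wells and 0% = binding blocked by excess unlabeled MEK5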
# * marks the source's active call; other numbers are inactive results; ? = inconclusive; / = no result given; ! = not active in a repeat; [ ] = another dose, or the depositor's remark.
SMILES,MEKK2 mut-MEK5,UBC13 polyUb,ATG4B inhibitor,PREPL inhibitor,MEKK3 PB1 HTS,MEKK2 WT-MEK5,MEKK2wt confirm,MEKK2mut-MEK5,MEKK3-MEK5 inh
Cc1cc(C(=O)N/N=C/c2cc(Br)cc(Br)c2OC(=O)c2ccccc2)n[nH]1,6,-22,/,-8,96,93,/,/,/
CCCCOc1ccc(C(=O)NCC(=O)NCCOc2ccccc2)cc1,/,6,-10,-8,/,/,/,/,/
COc1cc(NC(=O)C2C3CCC(O3)C2C(=O)O)cc(OC)c1 (stereo unspecified),1,-7,4,14,103,106,/,/,/
S=C(NCCN1CCOCC1)N/N=C/c1c2ccccc2cc2ccccc12,-10,-2,-34,26,1.0*[inhibitor],-2.0*[inhibitor],108,4,102
Cc1oc(-c2ccccc2Cl)nc1Cn1cccc1C1=NC(c2ccccc2)CO1 (stereo unspecified),-13,4,9,-32,19*[inhibitor],29*[inhibitor],103,-1,103
Cn1cc(CNCc2cn(C)nc2-c2ccc(C3CCCCC3)cc2)cn1,74*,5,-10,-14,117,205*,104,-5,99
COc1ccccc1C1CN=NC12CCCc1ccccc1C2=O (stereo unspecified),-13,-7,1,-10,24*[inhibitor],33*[inhibitor],106,5,103
O=C(CN1CCC(C(=O)c2ccc(F)cc2)CC1)Nc1ccc(F)cc1,2,2,-12,3,46*[inhibitor],66,99,-4,101
COc1ccc(NS(=O)(=O)c2ccc3c(c2)N(C(C)=O)CCO3)c(OC)c1,-2,-1,7,5,97,95,/,/,/
C/C(=N\NC(=O)Cc1c(C)[nH][nH]c1=O)c1cccc(Br)c1,-12,11,6,11,49*[inhibitor],50,98,-6,100
CCCCCCCn1ccc(=N)cc1,1,2,1,0,103,105,/,/,/
CCN(CC)CCN(C(=O)c1ccc(S(=O)(=O)N2CCCC2)cc1)c1nc2cc(C)cc(C)c2s1,21,13,-10,6,105,142*,135,12,101
CCN1C[C@@H]2[C@@H]3C(=O)N(C)C(=O)[C@@H]3[C@](Cc3ccccc3)(C(=O)OC)N2C1=NCc1ccccc1,/,/,-8,/,/,/,/,/,/
CN(C)c1nc(NCc2ccccc2)nc(N/N=C/c2ccc(Br)cc2)n1,0,-11,2,3,103,104,/,/,/
COc1ccc2nc(-c3ccccc3)[nH]c2c1,-2,5,-4,1,102,101,/,/,/
Fc1c(CSC(=S)N2CCOCC2)cccc1CSC(=S)N1CCOCC1,-1,-4,8,10,103,102,/,/,/
CCCCN1CC(=O)N2[C@H]3c4ccccc4OC[C@@H]3[C@H](C(=O)OCC)[C@]2(C)C1=O,/,15,-9,9,/,/,/,/,/
COc1ccccc1C(CCNCc1ccc(N(C)C)cc1)c1ccc(OC(C)C)cc1 (stereo unspecified),61*,32,-1,18,117,229*,160,30,107
N#Cc1ccccc1NC(=O)c1ccccc1OCC(=O)Nc1ccc2c(c1)oc1ccccc12,-11,-14,0,-33,78*[inhibitor],88,91,-33,96
CCOC(=O)C(Cc1ccc(NC(C)=O)cc1)N1C(=O)c2ccccc2C1=O (stereo unspecified),/,-6,-5,12,/,/,/,/,/
CC(C)(C)c1ccc(C(=O)N/C(=C\c2ccco2)C(=O)O)cc1,0,0,-4,5,102,99,/,/,/
COc1ccc(CCNC(=O)CSc2nn(-c3ccccc3)c(=S)s2)cc1OC,0,-12,2,7,148*,105,107,-3,106
Fc1ccc([C@@H]2CCNC[C@H]2COc2ccc3c(c2)OCO3)cc1,6,22,6,-18,112,144*!,128,13,101
Cc1ccc(NC(=O)c2ccc(CN3CCN(C)CC3)cc2)cc1Nc1nccc(-c2cccnc2)n1,/,18,2,-5,115,/,/,/,103
CCOc1ccccc1NC(=O)C1(S(=O)(=O)c2ccc(Cl)cc2)CC1,-1,1,-5,-4,102,98,/,/,/
SMILES,MEKK2 mut-MEK5,UBC13 polyUb,ATG4B inhibitor,PREPL inhibitor,MEKK3 PB1 HTS,MEKK2 WT-MEK5,MEKK2wt confirm,MEKK2mut-MEK5,MEKK3-MEK5 inh
Cc1ccc(Sc2cc(NCCCO)c([N+](=O)[O-])c3nonc23)cc1,3,-29,-3,0,108,112,/,/,/
C/C=C/C=C/C(=O)N1CC2(CC(c3cccc(NC(=O)/C=C/C)c3)=NO2)C[C@@H]1C(N)=O (stereo partly specified),3,-16,-16,-4,96,100,/,/,/
CCN(CC)c1ccc(/C=N/NC(=O)c2nnn(-c3nonc3N)c2C(C)C)c(O)c1,-20,-15,6,29,2.0*[inhibitor],1.0*[inhibitor],105,-2,102
C=CCN1C(=O)/C(=C/c2ccc(-c3ccc(F)cc3)o2)SC1=S,-10,-134,-2,0,49*[inhibitor],18*[inhibitor],26,-32,62*
COc1ccc(-n2c(=S)[nH]c3cc(C(=O)Nc4ccc(OC)c(OC)c4)ccc3c2=O)cc1,-1,/,-1,-11,140*,103,94,-4,100
Cc1csc(Sc2nc3c(c(=O)[nH]c(=O)n3C)n2CCCc2ccccc2)n1,-21,8,0,1,2.0*[inhibitor],1.0*[inhibitor],91,-10,93
COC(=O)CS(=O)(=O)c1cccc2cccnc12,-60,-25,-16,15,3.0*[inhibitor],4.0*[inhibitor],90,-7,92
CN(C)c1cc(-c2ccc(Cl)cc2Cl)oc(=O)c1Cl,-7,4,3,-5,87,88,/,/,/
O=C(NCc1ccc2c(c1)OCO2)C(=O)NCC(c1ccco1)N1CCN(c2ccccc2)CC1 (stereo unspecified),15,-12,-3,1,136*,119,97,-10,101
Cc1cccc(CN2CCN(CC(=O)NCCCN3CCN(c4ccc(F)cc4)CC3)C2=O)c1,34,30,14,31,111,180*,146,25,108
O=C(NCCN1CCCCCC1)c1ccc(N2CCCC2=O)cc1,9,24,-14,22,101,145*,127,20,103
CCN(CC(=O)NC(C)(C)C)Cc1cc(=O)n2c(-c3ccccc3)csc2n1,3,-3,1,12,103,101,/,/,/
